Holding throughout (test): DAPPL (digital affinity profiling via proximity ligation, sequencing); 10 mM Tris-HCl pH 7.5, 50 mM NaCl, 1 mM DTT, 4% glycerol, room temperature, 30 min; GST-TFs on glutathione beads, 16-mer random dsDNA library, 0.1% formaldehyde crosslink after washing; high values mean tight binding
Assay [1] has as its target T1, FEV (Homo sapiens, UniProt Q99581 1-238).
T1 sequence: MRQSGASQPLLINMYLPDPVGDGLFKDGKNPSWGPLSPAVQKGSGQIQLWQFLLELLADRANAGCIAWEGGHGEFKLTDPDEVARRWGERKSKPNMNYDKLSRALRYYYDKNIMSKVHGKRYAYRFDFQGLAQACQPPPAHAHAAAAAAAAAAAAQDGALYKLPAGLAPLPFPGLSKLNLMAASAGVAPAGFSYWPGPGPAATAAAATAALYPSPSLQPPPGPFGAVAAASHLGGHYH
The following applies: protein: recombinant; tags: N-terminal GST; dsDNA, one strand shown. An outline of the steps: (§1)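 A tag-only sample was pooled with DNA-barcoded human transcription factors that had been expressed in yeast as GST fusions and captured on glutathione beads. The pools were incubated for 30 min at room temperature with 200 nmole of a random double-stranded 16-mer DNA library in Tris/NaCl/DTT/glycerol buffer, then washed, crosslinked with 0.1% formaldehyde, proximity-ligated (BsaI/T4 ligase, 1 h, 37 °C), PCR-amplified and sequenced on an Illumina NextSeq500. Binding signal is each hexamer's read frequency for a factor divided by its frequency for the tag-only sample.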

Assay [2] deals with ETV5 (Homo sapiens, UniProt P41161 1-510). To be noted: protein: recombinant; tags: N-terminal GST; dsDNA, one strand shown. A digest of the protocol:
as §1

In assay [3] the target is HSF1 (Homo sapiens, UniProt Q00613 1-529). The following applies: protein: recombinant; tags: N-terminal GST; chain copies: 3; dsDNA, one strand shown. A digest of the protocol:
as §1

Assay [4] has as its target T2, SPIC (Homo sapiens, UniProt Q8N5J4 1-248).
T2 sequence: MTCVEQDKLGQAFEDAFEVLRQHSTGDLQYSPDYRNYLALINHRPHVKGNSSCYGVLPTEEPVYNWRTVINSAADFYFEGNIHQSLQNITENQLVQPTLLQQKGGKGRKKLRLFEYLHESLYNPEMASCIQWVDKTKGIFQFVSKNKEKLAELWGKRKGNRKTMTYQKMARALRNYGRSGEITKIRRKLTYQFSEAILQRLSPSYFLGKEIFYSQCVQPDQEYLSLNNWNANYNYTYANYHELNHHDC
To be noted: protein: recombinant; tags: N-terminal GST; dsDNA, one strand shown. An outline of the steps:
as §1

Assay [5] addresses ELF4 (Homo sapiens, UniProt Q99607 1-663). The following applies: protein: recombinant; tags: N-terminal GST; dsDNA, one strand shown. An outline of the steps:
as §1

Assay [6] addresses T3, ELK4 (Homo sapiens, UniProt P28324-2 1-405).
T3 sequence: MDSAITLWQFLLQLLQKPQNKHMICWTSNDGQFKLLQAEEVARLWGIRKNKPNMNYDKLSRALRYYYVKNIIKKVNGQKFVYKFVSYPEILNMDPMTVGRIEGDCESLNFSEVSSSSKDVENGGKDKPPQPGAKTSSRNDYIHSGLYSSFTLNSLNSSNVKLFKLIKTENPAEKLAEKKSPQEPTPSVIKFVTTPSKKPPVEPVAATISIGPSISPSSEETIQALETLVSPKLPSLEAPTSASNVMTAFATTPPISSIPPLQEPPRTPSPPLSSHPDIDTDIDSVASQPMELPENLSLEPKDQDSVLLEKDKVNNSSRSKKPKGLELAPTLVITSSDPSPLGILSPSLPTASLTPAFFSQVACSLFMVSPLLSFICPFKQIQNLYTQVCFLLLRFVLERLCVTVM
To be noted: protein: recombinant; tags: N-terminal GST; dsDNA, one strand shown. An outline of the steps:
as §1

For assay [7], the target named is T4, ETV2 (Homo sapiens, UniProt O00321 1-342).
T4 sequence: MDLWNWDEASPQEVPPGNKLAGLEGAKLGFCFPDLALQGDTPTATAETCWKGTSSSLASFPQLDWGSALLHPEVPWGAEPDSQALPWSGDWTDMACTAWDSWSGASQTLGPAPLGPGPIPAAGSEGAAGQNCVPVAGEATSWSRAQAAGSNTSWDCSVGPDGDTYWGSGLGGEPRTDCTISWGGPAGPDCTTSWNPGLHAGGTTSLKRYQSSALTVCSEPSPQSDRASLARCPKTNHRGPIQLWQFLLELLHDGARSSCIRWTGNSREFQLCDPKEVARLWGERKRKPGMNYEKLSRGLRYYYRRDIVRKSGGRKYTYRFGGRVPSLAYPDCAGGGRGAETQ
To be noted: protein: recombinant; tags: N-terminal GST; dsDNA, one strand shown. An outline of the steps: as §1

For assay [8], the target named is T5, ELF3 (Homo sapiens, UniProt P78545 1-371).
T5 sequence: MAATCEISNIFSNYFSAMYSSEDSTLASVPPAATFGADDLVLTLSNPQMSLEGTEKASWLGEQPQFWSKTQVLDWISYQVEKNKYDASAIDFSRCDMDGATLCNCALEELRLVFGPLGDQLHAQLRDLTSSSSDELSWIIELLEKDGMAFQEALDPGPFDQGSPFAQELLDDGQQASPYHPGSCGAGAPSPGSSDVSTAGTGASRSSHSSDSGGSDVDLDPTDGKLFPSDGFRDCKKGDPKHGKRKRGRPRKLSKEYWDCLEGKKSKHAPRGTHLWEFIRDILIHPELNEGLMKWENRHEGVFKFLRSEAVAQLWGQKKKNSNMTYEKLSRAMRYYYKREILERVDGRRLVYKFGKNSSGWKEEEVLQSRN
The following applies: protein: recombinant; tags: N-terminal GST; dsDNA, one strand shown. A digest of the protocol:
as §1

Assay [9] has as its target CRX (Homo sapiens, UniProt O43186 1-299). To be noted: protein: recombinant; tags: N-terminal GST; dsDNA, one strand shown. A digest of the protocol:
as §1

For assay [10], the target named is ETV1 (Homo sapiens, UniProt P50549 1-477). To be noted: protein: recombinant; tags: N-terminal GST; dsDNA, one strand shown. A digest of the protocol: as §1
ETV1, sequence (P50549 whole entry): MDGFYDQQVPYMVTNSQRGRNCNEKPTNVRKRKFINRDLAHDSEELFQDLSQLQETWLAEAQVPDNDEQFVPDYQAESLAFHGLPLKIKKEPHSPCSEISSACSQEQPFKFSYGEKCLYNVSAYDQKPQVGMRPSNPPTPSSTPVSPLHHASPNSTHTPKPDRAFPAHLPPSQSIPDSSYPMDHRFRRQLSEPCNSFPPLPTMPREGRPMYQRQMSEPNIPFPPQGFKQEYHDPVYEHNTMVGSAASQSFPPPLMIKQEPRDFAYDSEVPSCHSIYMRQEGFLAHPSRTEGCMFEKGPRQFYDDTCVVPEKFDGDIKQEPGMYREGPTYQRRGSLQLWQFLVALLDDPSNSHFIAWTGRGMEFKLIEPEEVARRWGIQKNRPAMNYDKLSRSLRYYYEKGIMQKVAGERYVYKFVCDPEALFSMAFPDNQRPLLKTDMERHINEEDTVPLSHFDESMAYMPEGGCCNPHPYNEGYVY
The target in assay [11] is T6, ERF (Homo sapiens, UniProt P50548 1-548).
T6 sequence: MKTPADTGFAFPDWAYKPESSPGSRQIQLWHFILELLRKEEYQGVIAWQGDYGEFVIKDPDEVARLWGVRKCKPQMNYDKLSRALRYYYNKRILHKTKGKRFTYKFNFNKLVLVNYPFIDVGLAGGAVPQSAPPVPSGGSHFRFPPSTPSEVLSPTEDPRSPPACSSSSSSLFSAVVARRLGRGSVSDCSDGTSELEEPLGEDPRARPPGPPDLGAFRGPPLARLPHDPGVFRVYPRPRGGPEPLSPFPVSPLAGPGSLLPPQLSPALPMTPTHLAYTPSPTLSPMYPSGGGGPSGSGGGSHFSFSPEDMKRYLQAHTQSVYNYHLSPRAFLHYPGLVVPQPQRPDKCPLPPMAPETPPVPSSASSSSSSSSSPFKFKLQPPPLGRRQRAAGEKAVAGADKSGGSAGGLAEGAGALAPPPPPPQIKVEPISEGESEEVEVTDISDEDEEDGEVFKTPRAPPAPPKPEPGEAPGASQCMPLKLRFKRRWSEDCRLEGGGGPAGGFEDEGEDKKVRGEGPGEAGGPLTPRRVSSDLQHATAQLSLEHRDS
To be noted: protein: recombinant; tags: N-terminal GST; dsDNA, one strand shown. A digest of the protocol:
as §1

Assay [12] concerns the target T7, ETV3L (Homo sapiens, UniProt Q6ZN32 1-361).
T7 sequence: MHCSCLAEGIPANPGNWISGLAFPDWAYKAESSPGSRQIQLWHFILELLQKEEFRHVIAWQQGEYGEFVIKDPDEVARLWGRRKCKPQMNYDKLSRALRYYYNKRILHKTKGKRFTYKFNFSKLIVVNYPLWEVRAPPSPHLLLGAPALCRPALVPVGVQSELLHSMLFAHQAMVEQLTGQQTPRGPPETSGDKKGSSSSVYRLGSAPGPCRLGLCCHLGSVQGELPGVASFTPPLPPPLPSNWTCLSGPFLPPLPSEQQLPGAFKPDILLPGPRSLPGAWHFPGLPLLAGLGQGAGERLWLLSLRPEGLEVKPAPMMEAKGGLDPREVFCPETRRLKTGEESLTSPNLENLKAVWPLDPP
The following applies: protein: recombinant; tags: N-terminal GST; dsDNA, one strand shown. A digest of the protocol:
as §1

Assay [13] has as its target T8, ETS2 (Homo sapiens, UniProt P15036 1-469).
T8 sequence: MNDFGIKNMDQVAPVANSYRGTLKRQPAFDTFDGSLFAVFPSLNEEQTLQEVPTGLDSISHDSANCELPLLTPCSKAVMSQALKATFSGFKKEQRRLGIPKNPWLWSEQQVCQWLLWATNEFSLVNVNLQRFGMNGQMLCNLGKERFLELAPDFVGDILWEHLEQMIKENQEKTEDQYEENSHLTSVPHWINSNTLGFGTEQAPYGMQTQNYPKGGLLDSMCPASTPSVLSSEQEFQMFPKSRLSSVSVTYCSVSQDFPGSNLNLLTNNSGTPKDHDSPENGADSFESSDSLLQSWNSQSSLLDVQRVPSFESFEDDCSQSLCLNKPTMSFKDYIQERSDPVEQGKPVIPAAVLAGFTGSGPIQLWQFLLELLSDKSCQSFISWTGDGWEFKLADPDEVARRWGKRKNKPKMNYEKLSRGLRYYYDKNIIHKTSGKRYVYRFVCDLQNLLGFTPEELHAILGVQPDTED
The following applies: protein: recombinant; tags: N-terminal GST; dsDNA, one strand shown. A digest of the protocol:
as §1

For assay [14], the target named is T9, SPDEF (Homo sapiens, UniProt O95238 1-335).
T9 sequence: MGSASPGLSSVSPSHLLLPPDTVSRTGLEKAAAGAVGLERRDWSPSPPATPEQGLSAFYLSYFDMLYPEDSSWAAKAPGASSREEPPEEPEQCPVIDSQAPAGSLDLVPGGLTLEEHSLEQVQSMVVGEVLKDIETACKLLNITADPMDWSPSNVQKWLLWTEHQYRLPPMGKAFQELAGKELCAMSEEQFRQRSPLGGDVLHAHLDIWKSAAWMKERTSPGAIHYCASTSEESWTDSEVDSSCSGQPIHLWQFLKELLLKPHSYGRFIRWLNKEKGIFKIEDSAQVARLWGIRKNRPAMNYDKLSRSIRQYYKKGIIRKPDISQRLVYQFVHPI
The following applies: protein: recombinant; tags: N-terminal GST; dsDNA, one strand shown. A digest of the protocol: as §1

The target of assay [15] is T10, ETV7 (Homo sapiens, UniProt Q9Y603 1-341).
T10 sequence: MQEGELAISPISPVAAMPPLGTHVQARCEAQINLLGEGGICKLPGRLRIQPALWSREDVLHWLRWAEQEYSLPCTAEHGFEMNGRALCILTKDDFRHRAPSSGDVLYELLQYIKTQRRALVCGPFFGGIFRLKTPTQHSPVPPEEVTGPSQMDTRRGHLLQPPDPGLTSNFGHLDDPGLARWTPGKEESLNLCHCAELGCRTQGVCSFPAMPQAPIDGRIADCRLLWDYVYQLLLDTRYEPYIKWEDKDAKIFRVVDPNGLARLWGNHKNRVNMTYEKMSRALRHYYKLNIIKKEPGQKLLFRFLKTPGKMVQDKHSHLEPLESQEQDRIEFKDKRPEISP
To be noted: protein: recombinant; tags: N-terminal GST; dsDNA, one strand shown. A digest of the protocol: as §1

Assay [16] deals with T11, ELF5 (Homo sapiens, UniProt Q9UKW6-2 1-255).
T11 sequence: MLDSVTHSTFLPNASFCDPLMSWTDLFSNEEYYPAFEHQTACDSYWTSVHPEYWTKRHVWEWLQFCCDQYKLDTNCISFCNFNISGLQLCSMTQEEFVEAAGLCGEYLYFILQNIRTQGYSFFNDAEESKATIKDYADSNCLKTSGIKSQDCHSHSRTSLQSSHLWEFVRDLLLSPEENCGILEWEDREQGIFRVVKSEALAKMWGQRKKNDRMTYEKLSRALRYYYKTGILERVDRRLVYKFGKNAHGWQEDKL
To be noted: protein: recombinant; tags: N-terminal GST; dsDNA, one strand shown. A digest of the protocol: as §1

Assay [17] deals with T12, ETV3 (Homo sapiens, UniProt P41162-2 1-143).
T12 sequence: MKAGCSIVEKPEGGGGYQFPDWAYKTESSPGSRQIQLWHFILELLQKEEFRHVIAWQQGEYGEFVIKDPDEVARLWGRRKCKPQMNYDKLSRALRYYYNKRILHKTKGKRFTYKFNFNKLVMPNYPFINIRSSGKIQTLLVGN
To be noted: protein: recombinant; tags: N-terminal GST; dsDNA, one strand shown. An outline of the steps: as §1

The target in assay [18] is ETV6 (Homo sapiens, UniProt P41212 1-452). To be noted: protein: recombinant; tags: N-terminal GST; dsDNA, one strand shown. An outline of the steps: as §1
ETV6, sequence (P41212 whole entry): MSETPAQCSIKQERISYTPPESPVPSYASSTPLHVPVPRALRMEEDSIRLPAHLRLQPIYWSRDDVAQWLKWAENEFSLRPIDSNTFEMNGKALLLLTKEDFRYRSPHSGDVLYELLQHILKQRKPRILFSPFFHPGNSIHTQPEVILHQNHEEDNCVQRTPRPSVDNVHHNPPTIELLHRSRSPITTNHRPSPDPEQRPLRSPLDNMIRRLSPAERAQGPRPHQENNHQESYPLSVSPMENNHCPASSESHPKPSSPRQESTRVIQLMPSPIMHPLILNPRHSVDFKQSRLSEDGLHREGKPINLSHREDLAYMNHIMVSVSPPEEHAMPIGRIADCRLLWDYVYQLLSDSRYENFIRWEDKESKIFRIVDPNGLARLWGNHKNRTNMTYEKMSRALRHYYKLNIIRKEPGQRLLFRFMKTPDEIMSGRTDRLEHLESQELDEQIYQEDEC

CRX, sequence (O43186 whole entry): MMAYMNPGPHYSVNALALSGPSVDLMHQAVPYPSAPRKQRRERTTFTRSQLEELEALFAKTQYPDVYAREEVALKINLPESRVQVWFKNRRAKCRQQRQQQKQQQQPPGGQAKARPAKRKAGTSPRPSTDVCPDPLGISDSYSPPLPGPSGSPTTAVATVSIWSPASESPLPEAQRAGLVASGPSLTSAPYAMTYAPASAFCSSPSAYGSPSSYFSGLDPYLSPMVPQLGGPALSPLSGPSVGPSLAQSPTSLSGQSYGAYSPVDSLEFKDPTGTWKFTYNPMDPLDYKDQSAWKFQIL
HSF1, sequence (Q00613 whole entry): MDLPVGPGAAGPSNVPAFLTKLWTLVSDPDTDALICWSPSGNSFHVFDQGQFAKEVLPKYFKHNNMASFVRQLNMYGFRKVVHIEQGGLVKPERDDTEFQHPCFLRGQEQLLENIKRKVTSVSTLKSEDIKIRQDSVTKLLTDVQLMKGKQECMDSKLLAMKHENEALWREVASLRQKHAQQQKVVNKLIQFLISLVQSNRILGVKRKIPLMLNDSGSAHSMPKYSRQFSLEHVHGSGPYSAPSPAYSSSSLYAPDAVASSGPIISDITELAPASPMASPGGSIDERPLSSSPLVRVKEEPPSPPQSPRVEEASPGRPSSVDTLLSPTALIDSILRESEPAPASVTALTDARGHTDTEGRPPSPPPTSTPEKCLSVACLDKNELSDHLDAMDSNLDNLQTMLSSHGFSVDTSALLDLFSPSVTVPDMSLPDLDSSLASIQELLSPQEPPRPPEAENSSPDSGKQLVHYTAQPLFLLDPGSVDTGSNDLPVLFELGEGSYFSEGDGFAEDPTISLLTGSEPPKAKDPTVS
ETV5, sequence (P41161 whole entry): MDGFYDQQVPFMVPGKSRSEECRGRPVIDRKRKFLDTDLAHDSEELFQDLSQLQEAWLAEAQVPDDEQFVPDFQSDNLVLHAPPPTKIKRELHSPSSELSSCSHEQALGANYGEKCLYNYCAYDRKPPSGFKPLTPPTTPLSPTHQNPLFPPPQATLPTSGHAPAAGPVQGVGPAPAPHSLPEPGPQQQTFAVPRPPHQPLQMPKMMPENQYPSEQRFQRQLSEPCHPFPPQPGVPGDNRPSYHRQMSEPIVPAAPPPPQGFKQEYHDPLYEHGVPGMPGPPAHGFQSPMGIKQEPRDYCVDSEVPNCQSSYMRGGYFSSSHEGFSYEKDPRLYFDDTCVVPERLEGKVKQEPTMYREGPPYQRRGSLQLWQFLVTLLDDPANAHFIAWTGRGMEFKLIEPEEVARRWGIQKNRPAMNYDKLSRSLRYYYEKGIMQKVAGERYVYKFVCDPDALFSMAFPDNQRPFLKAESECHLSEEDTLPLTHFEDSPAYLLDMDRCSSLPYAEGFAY
ELF4, sequence (Q99607 whole entry): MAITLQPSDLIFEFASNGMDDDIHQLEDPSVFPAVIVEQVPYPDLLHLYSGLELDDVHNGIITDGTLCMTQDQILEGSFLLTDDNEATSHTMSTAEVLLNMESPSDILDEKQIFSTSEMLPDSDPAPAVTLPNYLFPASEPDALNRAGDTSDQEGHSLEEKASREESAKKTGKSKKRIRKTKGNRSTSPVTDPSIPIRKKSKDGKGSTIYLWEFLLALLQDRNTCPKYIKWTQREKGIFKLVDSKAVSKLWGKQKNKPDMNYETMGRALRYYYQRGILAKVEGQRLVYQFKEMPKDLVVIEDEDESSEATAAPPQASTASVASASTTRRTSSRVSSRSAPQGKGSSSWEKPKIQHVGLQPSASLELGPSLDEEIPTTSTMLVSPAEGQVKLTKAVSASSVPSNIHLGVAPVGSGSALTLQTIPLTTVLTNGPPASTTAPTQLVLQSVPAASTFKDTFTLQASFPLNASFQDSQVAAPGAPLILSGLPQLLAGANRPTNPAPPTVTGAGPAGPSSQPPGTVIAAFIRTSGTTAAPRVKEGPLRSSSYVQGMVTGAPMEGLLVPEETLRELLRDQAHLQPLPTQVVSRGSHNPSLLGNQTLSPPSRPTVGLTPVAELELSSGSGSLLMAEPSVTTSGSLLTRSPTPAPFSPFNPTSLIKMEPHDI

With ATTCGC, the binding signal in assay [1] was 1.24 fold enrichment (6-mer frequency, TF over GST control); in [2], 1.13 fold enrichment (6-mer frequency, TF over GST control); in assay [3] it was 1.47 fold enrichment (6-mer frequency, TF over GST control); in assay [4], 1.39 fold enrichment (6-mer frequency, TF over GST control); in [5] it was 1.11 fold enrichment (6-mer frequency, TF over GST control); in assay [6] it was 1.1 fold enrichment (6-mer frequency, TF over GST control). The binding signal in [7] is 1.29 fold enrichment (6-mer frequency, TF over GST control); in [8], 1.27 fold enrichment (6-mer frequency, TF over GST control); in [9], 1.26 fold enrichment (6-mer frequency, TF over GST control); in [10] it was 1.11 fold enrichment (6-mer frequency, TF over GST control); in assay [11] it was 1.24 fold enrichment (6-mer frequency, TF over GST control); in assay [12] it was 1.23 fold enrichment (6-mer frequency, TF over GST control). For the same sequence, the binding signal in [13] is 1.15 fold enrichment (6-mer frequency, TF over GST control); in assay [14] it was 1.26 fold enrichment (6-mer frequency, TF over GST control); in assay [15] it was 1.12 fold enrichment (6-mer frequency, TF over GST control); in assay [16], 1.18 fold enrichment (6-mer frequency, TF over GST control); in assay [17], 1.23 fold enrichment (6-mer frequency, TF over GST control); in [18], 1.25 fold enrichment (6-mer frequency, TF over GST control).

For the origin of these results see PMC7862700, “An all-to-all approach to the identification of sequence-specific readers for epigenetic DNA modifications on cytosine”.
